Data: PubChem BioAssay (NCATS)
Records with an inconclusive call do not appear. Activity calls are given as the source filed them. Calls follow the shape of the dose curve; as a rule, active = well fitted curve in the direction sought with a large enough effect; inconclusive = small, poorly fitted or top-dose-only effect, or another doubt; inactive = no such curve, though single readings can be large or run the other way.

Each compound was assayed against phosphoglycerate mutase (Leishmania major) (UniProt Q4Q090) (assay: qHTS Validation Assay to Find Inhibitors of Phosphoglycerate Mutase (AID 504548)). Settings: biochemical enzyme activity; series mostly up to 57.5 µM.
Excerpt: NIH Molecular Libraries Probe Production Network [MLPCN]
NIH Chemical Genomics Center [NCGC]
PI Name: Malcolm Walkinshaw, University of Edinburgh
Several species of the Trypanosomatidae family of parasitic protozoans cause a spectrum of diseases throughout the tropical and subtropical world. Sleeping sickness, caused by two subspecies of Trypanosoma brucei, is endemic to areas of sub-Saharan Africa, while Chagas disease, a manifestation of Trypanosoma cruzi infection, is prevalent throughout Central and South America. In addition, many species of Leishmania are responsible for a range of cutaneous and visceral diseases, causing ulcers, destructive lesions and kalaazar, a lethal infection of the viscera. Collectively, these organisms infect 30 million people worldwide (~500 million live in endemic areas), and account for ~130,000 deaths annually. Given their debilitating and prevalent nature, trypanosomatid parasites impose a heavy medical, economic and social burden on entire populations, primarily in the developing world. The problem is further exacerbated by the fact that existing treatments have progressed little in the past 50 years, and current drugs show high toxicity and poor efficacy.
Blood-stream stages of T. brucei are entirely dependent on glycolysis as a source of ATP, and the tricarboxylic acid cycle and oxidative phosphorylation are both repressed. Glycolysis in axenically cultured T. cruzi, representing the intracellular pathogenic stage, is also essential for these parasites. […] Previous studies have shown that the glycolytic enzyme, phosphoglycerate mutase (PGAM), is a viable target for drugs to kill these parasites. […] Furthermore, the cobalt centers present within PGAM are only found in trypanosomatid and plant PGAMs, and are known to be required for activity, thereby providing an additional target. Moreover, trypanosomatid PGAMs are completely different from the enzyme that performs the same function in humans: the parasite and host enzymes share no structural or even mechanistic features; specificity is therefore unlikely to be an issue.
NCGC Assay Protocol Summary:
Briefly, 3ul of substrate buffer (all columns) are dispensed into Greiner white solid bottom 1536-well assay plates. Compounds are then transferred via Kalypsys pin tool equipped with 1536-pin array (10nl slotted pins, V&P Scientific, San Diego, CA). Following addition of compound, 1ul of Lm PGAM (1.25nM final concentration, columns […]) is added to initiate the reaction; columns 3-4 receive only TEA buffer as negative controls. The plates are then incubated at room temperature for 45 minutes. Kinase-GloPlus reagent is added (2ul) and plates incubated for 10 minutes, before being transferred to a ViewLux high-throughput CCD imager (PerkinElmer) wherein single end-point measurements of luminescence are acquired using a clear filter. All reagents are diluted in an assay buffer consisting of 100 mM TEA (pH 7.6), 5 mM MgCl2 and 0.01% Tween-20.

Chain of phosphoglycerate mutase (Leishmania major) (Q4Q090 1-553): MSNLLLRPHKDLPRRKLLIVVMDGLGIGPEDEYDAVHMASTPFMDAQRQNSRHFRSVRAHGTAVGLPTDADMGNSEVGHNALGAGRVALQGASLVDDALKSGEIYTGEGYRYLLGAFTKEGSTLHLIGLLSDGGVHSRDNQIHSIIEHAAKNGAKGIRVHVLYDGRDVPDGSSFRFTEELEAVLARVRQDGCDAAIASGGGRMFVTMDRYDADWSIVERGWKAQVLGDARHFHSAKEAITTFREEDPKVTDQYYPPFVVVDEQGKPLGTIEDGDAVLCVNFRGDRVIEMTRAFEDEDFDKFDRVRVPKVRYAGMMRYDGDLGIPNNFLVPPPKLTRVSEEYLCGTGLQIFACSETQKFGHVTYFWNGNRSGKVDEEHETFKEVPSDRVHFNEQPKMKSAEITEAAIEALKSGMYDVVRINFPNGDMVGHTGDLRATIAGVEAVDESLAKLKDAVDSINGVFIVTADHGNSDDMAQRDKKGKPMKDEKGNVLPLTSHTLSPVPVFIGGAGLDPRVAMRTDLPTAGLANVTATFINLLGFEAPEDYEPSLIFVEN

Structure (SMILES)	outcome
O=[N+]([O-])c1ccc(-c2nc(-c3ccc(F)cc3)c(-c3ccncc3)[nH]2)cc1	inactive
C[N+](C)(C)CCO	inactive
Cc1nn(-c2ccccc2)c(C)c1/C=N/N1CCN(Cc2ccccc2)CC1	inactive
Brc1ccc([C@H]2CN3CCSC3=N2)cc1	inactive
Nc1ncnc2n[nH]c(Nc3ccc(F)cc3)c12	inactive
N[C@@H](Cn1ccc(=O)c(O)c1)C(=O)O	inactive
COc1ccccc1N1CCN(CCN2C(=O)CC3(CCCC3)CC2=O)CC1	inactive
COc1cccc2c1[C@@H]1CN(CCCCn3c(=O)[nH]c4c(sc5ncc(-c6ccccc6)nc54)c3=O)C[C@@H]1CO2	inactive
CCN(CC)CCNC(=O)c1ccc(NS(C)(=O)=O)cc1	inactive
O=C1NC(=O)/C(=C/c2ccc3c(c2)OC(F)(F)O3)S1	inactive
O=C1NC(c2cccc([N+](=O)[O-])c2)=CCN1c1ccccc1O	inactive
CN(C)c1cc2c(Nc3ccc4c(cnn4Cc4ccccc4)c3)ncnc2cn1	inactive
NC(N)=NCCCCN=C(N)N	inactive
COC(=O)C1=CO[C@@H](O)[C@@H]2C(CO)=CC[C@H]12	inactive
Clc1ccc2c(c1)N=C(N1CCNCC1)c1ccccc1N2	inactive
Cn1cnc2c(NCc3ccccc3)nc(NCCO)nc21	inactive
